Here are results for 40 compounds from PubChem BioAssay (NCI).

About 79,000 compounds went through this panel and 15% of them were active in at least one assay; those are over-represented in the sample as a whole. A number with no mark means an inactive call. Active and inactive are the calls of the source. No stated cut-off is given here; in the data, active means growth inhibition above about 70%; inactive means the rest.

The first experiment is described as follows: NCI Yeast Anticancer Drug Screen. Data for the sgs1 mgt1 strain (AID 161).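 Further: 0% = growth of cultures given vehicle only.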 As to conditions: S. cerevisiae sgs1 mgt1 strain, at 50.0 µM, hits give high values. In short, it runs like this:
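Read-out: growth inhibition vs vehicle controls. Cells: mutant yeast strain deficient in DNA damage repair.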
Take `CC1(C)C/C(=C\c2cccc(Cl)c2)C(=O)c2ccccc21`: the growth inhibition is -0.75%.
The same measure, in the same setting: the same measure for `Cc1ccc(C)c(NC(=O)C2C(=O)C(=O)N(c3cc(C)ccc3C)C2=O)c1` (stereo not given): -18.5%; for `Cn1c(=O)c2c(nc(Cl)n2C)n(C)c1=O`: -16.1%; for `CCOC(=O)COc1ccc(C)c2c1C(=O)CC2`: -13.2%.
On the same count and under the same terms, the same measure for `CCOc1ccc(NC(=O)CC2SC(=Nc3ccc(C)cc3C)NC2=O)cc1` (stereo not given): 33.3%; for `CCC(O)C1CCCCC1O` (stereo not given): -3.8%; for `Cc1ccc(C(=O)OC[C@H]2CC[C@@H](n3cc(N(C)C4CCCCC4)c(=O)[nH]c3=O)O2)cc1`: 8.7%.
On the same count and under the same terms, the same measure for `CN(CC(=O)NC(=O)c1ccccc1)Cc1ccccc1`: 3.95%.
As to `Cc1ccc([N+](=O)[O-])cc1S(=O)(=O)O`, the growth inhibition was 21.8%.
With `CCN(CC)CCCNc1ccc2ncn3c4ccc(O)cc4c(=O)c1c23`, the growth inhibition was -54%.
For `CCOc1ccc2c(N=[N+]=[N-])cc(C)nc2c1`, the growth inhibition was -18.2%.
In the case of `O=C(NCCNCCO)N/N=C/c1ccccc1`, the growth inhibition was -15.9%.
On the same count and under the same terms, the same measure for `S=c1ncnc2cc3[nH][nH]cc3cc12`: -5.35%; for `c1ccc(Cn2nnc(-c3ccccc3)n2)cc1`: 5.3%.
Same read-out and setting: the same measure for `COc1ccc(S(=O)(=O)N/N=C/c2cc(I)cc([N+](=O)[O-])c2O)cc1`: 9.85%.
Still for that read-out and setting: the same measure for `COc1ccc(/C=N/NC(=O)C(=O)Nc2ccc(Cl)c([N+](=O)[O-])c2)cc1OC`: -0.65%.
`O=C1OC(=O)c2c(Cl)c(Cl)c(Cl)c(Cl)c21`: the growth inhibition was 23.9%.
Same read-out and setting: the same measure for `CC(=O)OCC1OC(n2c(O)c(/C=C3\C=Nc4ccccc43)sc2=S)C(OC(C)=O)C(OC(C)=O)C1OC(C)=O` (stereo not given): -15.4%; for `O=C(Oc1ccccc1Cl)C1=C(C(=O)Oc2ccccc2Cl)CCC1`: 45.5%.
Still for that read-out and setting: the same measure for `O=C(O)c1ccccc1C(=O)NCc1ccc(Cl)cc1Cl`: 21.4%.
The same measure, in the same setting: the same measure for `CN1CCN(CC2C3CCC(C3)C2O)CC1` (stereo not given): -16.1%; for `COC(=O)/C=C/C(=O)OC`: 19.4%.
`Cc1sc2c(c1C)/C(=N\O)c1cccn1-2`: the growth inhibition was 34%.
Take `CCC1CCC(CC)C1OC(C)=O` (stereo not given): the growth inhibition was -12.3%.
Turning to `COC(=O)C1(C(=O)OC)OC(c2ccc(OC)cc2)[C@H]2C(=O)N(C)C(=O)[C@H]21` (stereo not given in full), the growth inhibition was 3.1%.
Still for that read-out and setting: the same measure for `C=C(C(=O)NC1CCCCC1)c1ccccc1`: -8.2%; for `ClCCCOC1CCCCO1` (stereo not given): -21.1%; for `NC(=O)N/N=C(/Cl)C(=O)NNC(N)=O`: -10.5%.
The same measure, in the same setting: the same measure for `Cc1ccc(C(=O)c2ccccc2C(=O)O)cc1C(=O)O`: 1.15%; for `CC/C(=C/c1cccc([N+](=O)[O-])c1)C(=O)O`: 0%; for `CC(NNC(=S)N1CCCCCC1)c1cccc[n+]1[O-]` (stereo not given): 96.5% (active).
The same measure, in the same setting: the same measure for `O=c1[nH]c(C(F)(F)F)c(CCc2ccccc2)c(=O)[nH]1`: 36.9%; for `CC[N+](C)(CC)CC[N+]1(C)CCCCCCC1`: 5.8%.
As to `O=C1c2cccc3cc([N+](=O)[O-])cc(c23)C(=O)N1CC1CCCO1` (stereo not given), the growth inhibition was 30.6%.
The same measure, in the same setting: the same measure for `C=C1CC[C@H]2C(C)=CC[C@@H]3[C@H](OC(=O)[C@H]3COC)[C@@H]12`: -11.5%; for `CCOC(=O)c1ccc(-c2ccccc2)cc1`: -14.7%; for `O=c1oc2cc(O)ccc2cc1-c1nc2ccccc2o1`: -31.2%.
Still for that read-out and setting: the same measure for `CCOC(=O)Cc1cccnc1`: -14.1%; for `Cc1c(C(=O)O)n2cnnc2c2ccccc12`: -38.1%; for `O=C(/C=C\c1ccco1)NC(=O)NC(=O)N1CCCCC1`: -2.05%.

A short description of the next experiment: NCI Yeast Anticancer Drug Screen. Data for the cln2 rad14 strain (AID 165).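 Further: 0% = growth equal to vehicle treated cultures.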 As to conditions: S. cerevisiae cln2 rad14 strain, at 50.0 µM, hits give high values. In short, it runs like this:
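Growth of compound-exposed yeast (cln2 rad14 genotype) measured and expressed as inhibition relative to vehicle.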
As to `CC1(C)C/C(=C\c2cccc(Cl)c2)C(=O)c2ccccc21`, the growth inhibition is -12.8%.
The same measure, in the same setting: the same measure for `Cc1ccc(C)c(NC(=O)C2C(=O)C(=O)N(c3cc(C)ccc3C)C2=O)c1` (stereo not given): 7.2%.
Take `Cn1c(=O)c2c(nc(Cl)n2C)n(C)c1=O`: the growth inhibition was -29.3%.
Regarding `CCOC(=O)COc1ccc(C)c2c1C(=O)CC2`, the growth inhibition is -25.9%.
On to `CCOc1ccc(NC(=O)CC2SC(=Nc3ccc(C)cc3C)NC2=O)cc1` (stereo not given), for which the growth inhibition is 44.3%.
Same read-out and setting: the same measure for `CCC(O)C1CCCCC1O` (stereo not given): 15.7%.
`Cc1ccc(C(=O)OC[C@H]2CC[C@@H](n3cc(N(C)C4CCCCC4)c(=O)[nH]c3=O)O2)cc1`: the growth inhibition was 14.5%.
The same measure, in the same setting: the same measure for `CN(CC(=O)NC(=O)c1ccccc1)Cc1ccccc1`: -37%.
Still for that read-out and setting: the same measure for `Cc1ccc([N+](=O)[O-])cc1S(=O)(=O)O`: 11.7%; for `CCN(CC)CCCNc1ccc2ncn3c4ccc(O)cc4c(=O)c1c23`: 11.8%.
Still for that read-out and setting: the same measure for `CCOc1ccc2c(N=[N+]=[N-])cc(C)nc2c1`: -67.8%; for `O=C(NCCNCCO)N/N=C/c1ccccc1`: -7.75%.
Consider `S=c1ncnc2cc3[nH][nH]cc3cc12`, for which the growth inhibition is -33.5%.
Still for that read-out and setting: the same measure for `c1ccc(Cn2nnc(-c3ccccc3)n2)cc1`: -10.3%.
The same measure, in the same setting: the same measure for `COc1ccc(S(=O)(=O)N/N=C/c2cc(I)cc([N+](=O)[O-])c2O)cc1`: 8%; for `COc1ccc(/C=N/NC(=O)C(=O)Nc2ccc(Cl)c([N+](=O)[O-])c2)cc1OC`: 2.85%; for `O=C1OC(=O)c2c(Cl)c(Cl)c(Cl)c(Cl)c21`: -34.9%.
For `CC(=O)OCC1OC(n2c(O)c(/C=C3\C=Nc4ccccc43)sc2=S)C(OC(C)=O)C(OC(C)=O)C1OC(C)=O` (stereo not given), the growth inhibition was 18.9%.
Same read-out and setting: the same measure for `O=C(Oc1ccccc1Cl)C1=C(C(=O)Oc2ccccc2Cl)CCC1`: -1.45%; for `O=C(O)c1ccccc1C(=O)NCc1ccc(Cl)cc1Cl`: -7.3%.
On the same count and under the same terms, the same measure for `CN1CCN(CC2C3CCC(C3)C2O)CC1` (stereo not given): 4.4%; for `COC(=O)/C=C/C(=O)OC`: 9.3%.
With `Cc1sc2c(c1C)/C(=N\O)c1cccn1-2`, the growth inhibition is 26%.
Same read-out and setting: the same measure for `CCC1CCC(CC)C1OC(C)=O` (stereo not given): -26.4%.
Still for that read-out and setting: the same measure for `COC(=O)C1(C(=O)OC)OC(c2ccc(OC)cc2)[C@H]2C(=O)N(C)C(=O)[C@H]21` (stereo not given in full): -8.7%; for `C=C(C(=O)NC1CCCCC1)c1ccccc1`: -12.4%; for `ClCCCOC1CCCCO1` (stereo not given): 26.9%.
The same measure, in the same setting: the same measure for `NC(=O)N/N=C(/Cl)C(=O)NNC(N)=O`: -81.2%; for `Cc1ccc(C(=O)c2ccccc2C(=O)O)cc1C(=O)O`: 2.7%.
On to `CC/C(=C/c1cccc([N+](=O)[O-])c1)C(=O)O`, for which the growth inhibition was 6.1%.
On to `CC(NNC(=S)N1CCCCCC1)c1cccc[n+]1[O-]` (stereo not given), for which the growth inhibition was 97.6% (active).
Still for that read-out and setting: the same measure for `O=c1[nH]c(C(F)(F)F)c(CCc2ccccc2)c(=O)[nH]1`: -3.8%.
Take `CC[N+](C)(CC)CC[N+]1(C)CCCCCCC1`: the growth inhibition is -40.6%.
On the same count and under the same terms, the same measure for `O=C1c2cccc3cc([N+](=O)[O-])cc(c23)C(=O)N1CC1CCCO1` (stereo not given): 18.1%; for `C=C1CC[C@H]2C(C)=CC[C@@H]3[C@H](OC(=O)[C@H]3COC)[C@@H]12`: 5.4%.
On the same count and under the same terms, the same measure for `CCOC(=O)c1ccc(-c2ccccc2)cc1`: -7.25%.
Regarding `O=c1oc2cc(O)ccc2cc1-c1nc2ccccc2o1`, the growth inhibition was 14.1%.
Same read-out and setting: the same measure for `CCOC(=O)Cc1cccnc1`: 16.5%; for `Cc1c(C(=O)O)n2cnnc2c2ccccc12`: 11.9%; for `O=C(/C=C\c1ccco1)NC(=O)NC(=O)N1CCCCC1`: -16.4%.
